Laboratory results: PubChem BioAssay (Tox21)
Records with an inconclusive call do not appear. Unmarked numbers belong to inactive results. The source made the active and inactive calls. The call rests on the fitted dose curve; in most records, active means well fitted inhibition curve with a large enough effect in the repeat runs; inconclusive means weak or mixed curves; inactive means no such curve, though single readings can be large or run the other way.

molecular target: Cytochrome P450 1A2 (Homo sapiens) (UniProt P05177); assay: Cytochrome P450 Family 1 Subfamily A Member 2 (CYP1A2) small molecule antagonists: luciferase reporter qHTS assay (AID 1671199); conditions: P450-Glo CYP1A2 enzyme, luciferin luminescence, 1 h; series mostly up to 53 µM; activity change, negative = inhibition: at the top concentration; further: nearly all actives have a fitted effect of over 50% in size
Sequence (P05177 whole entry, looked up): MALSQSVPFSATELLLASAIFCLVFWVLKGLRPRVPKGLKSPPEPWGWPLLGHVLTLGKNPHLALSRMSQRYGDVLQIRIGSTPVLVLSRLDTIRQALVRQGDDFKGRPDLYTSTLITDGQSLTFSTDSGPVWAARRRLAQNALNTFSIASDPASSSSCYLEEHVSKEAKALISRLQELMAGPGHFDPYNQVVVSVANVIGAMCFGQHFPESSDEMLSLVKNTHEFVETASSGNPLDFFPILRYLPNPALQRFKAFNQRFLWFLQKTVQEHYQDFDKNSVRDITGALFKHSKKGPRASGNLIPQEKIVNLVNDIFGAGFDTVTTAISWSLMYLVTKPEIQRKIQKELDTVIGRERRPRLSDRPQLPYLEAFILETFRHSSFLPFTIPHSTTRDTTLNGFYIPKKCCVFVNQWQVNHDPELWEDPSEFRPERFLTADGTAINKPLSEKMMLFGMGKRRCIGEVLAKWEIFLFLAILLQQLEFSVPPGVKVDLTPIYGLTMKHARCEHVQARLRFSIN
Text: National Center for Advancing Translational Sciences [NCATS]
U.S. Environmental Protection Agency [EPA]
National Institutes of Environmental Health Sciences [NIEHS]
National Toxicology Program [NTP]
U.S. Food and Drug Administration [FDA]
Cytochrome P450 (CYP) enzymes are membrane-bound hemeproteins that play a key role in metabolism of drugs and xenobiotics. Evaluation of the effect of chemicals on CYP isozymes is useful to minimize the adverse drug reactions and toxicities in drug development process. Tox21 chemicals were tested for their effect on CYP enzyme activities by using P450-Glo (TM) screening systems (Promega Corporation, Madison, WI). These systems provide a luminescent method containing proluciferin substrates and are converted to luciferin products by CYP isozymes. The luciferin products formed are detected with a luciferin detection reagent, and the amount of light produced is proportional to CYP activity. P450-Glo (TM) CYP1A2 screening system (Catalog. No. V9770) was used to detect the compounds that interfere in CYP1A2 activity. The positive control compound used for CYP1A2 assay is furafylline (Sigma-Aldrich, St. Louis, MO).
Tox21 Assay Protocol Summary:
Two ul of enzyme-substrate mix was dispensed into medium binding white/solid 1536-well plates (Greiner Bio-One North America Inc., Monroe, NC) using a BioRaptr Flying Reagent Dispenser (FRD, Beckman Coulter, Brea, CA). Compounds dissolved in DMSO and positive control (furafyllline) were transferred to the assay plates at 23 nl using a Pintool station (Wako, San Diego, CA). The assay plates were incubated at room temperature for 10 min. Then 2 ul of NADPH regeneration solution was added to each well of the assay plates using an FRD and incubated at room temperature for 1 h. The reaction was stopped by adding 4 ul of detection reagent using an FRD and after 20 min incubation at room temperature the luminescence signal was measured using a ViewLux plate reader (Perkin Elmer, Shelton, CT). Data were expressed as relative luminescence units.
On the % scale 0 is the no-effect control and ±100 the full control effect; potency means the concentration at half of the fitted maximal effect.

Row | SMILES | activity change, negative = inhibition | Potency
1 | CC(=O)N(CC(O)CN(C(C)=O)c1c(I)c(C(=O)NCC(O)CO)c(I)c(C(=O)NCC(O)CO)c1I)c1c(I)c(C(=O)NCC(O)CO)c(I)c(C(=O)NCC(O)CO)c1I (stereo not given) | -2.37% | –
2 | COC(=O)c1ccc(OC)cc1 | – | 35.6 µM (active)
3 | CCCCCCCCc1ccc(S(=O)(=O)O)cc1 | 7.8% [at 115 µM] | –
4 | OCCN(CCO)c1ccccc1 | -15.9% [at 115 µM] | –
5 | CC/C=C\CCOC(=O)C(C)C | -26.1% [at 115 µM] | –
6 | Cc1nc(N)nc(N)c1-c1ccc(Cl)c(Cl)c1 | -21% | –
7 | Cc1ccc(C)c(N)c1 | – | 35.6 µM (active)
8 | CCN(CC)CCOc1ccc(Cc2ccccc2)cc1 | -3.39% | –
9 | CCOC(=O)CS | – | 65.1 µM (active)
10 | O=C(O)[C@@H](O)[C@H](O)[C@H](O)[C@@H](O)C(=O)O | 13.7% | –
11 | O=C1Nc2ccc([N+](=O)[O-])cc2C1=O | – | 22.4 µM (active)
12 | NCCC(O)(P(=O)(O)O)P(=O)(O)O | – | 24.5 µM (active)
13 | O=C(O)c1ccccc1Nc1cc(Cl)ccc1C(=O)O | 12.6% [at 23.6 µM] | –
14 | O=C(O)[C@@H]1CSCN1 | 12.2% | –
15 | COc1nc(C)nc(NC(=O)NS(=O)(=O)c2ccccc2OCCCl)n1 | – | 35.4 µM (active)
16 | O=c1[nH]cnc2c1ncn2[C@@H]1O[C@H](CO)[C@@H](O)[C@H]1O | 15.3% | –
17 | CCOc1ccc(NC(N)=O)cc1 | – | 35.6 µM (active)
18 | Cc1onc(-c2ccccc2)c1C(=O)Cl | -11.2% | –
19 | CCc1cc(Cl)c(OC)c(C(=O)NC[C@@H]2CCCN2CC)c1O | – | 12.9 µM (active)
20 | CCCOCCC | -26.1% [at 115 µM] | –

Row | SMILES | activity change, negative = inhibition | Potency
21 | CCCCCCC | -11.1% [at 115 µM] | –
22 | O=C1CCCCCCCCCCC(=O)OCCO1 | – | 22.4 µM (active)
23 | O=Cc1ccc(O)c(O)c1O | 8.08% | –
24 | Clc1cccc(-c2cc(Cl)cc(Cl)c2)c1 | – | 21.7 µM (active)
25 | C/C(=N\O)[C@@H](C)NCC(C)(C)CN[C@H](C)/C(C)=N/O | 7.9% | –
26 | OCC(CBr)(CBr)CBr | -6.5% [at 115 µM] | –
27 | N#CSCC(=O)O | -11.9% | –
28 | O=c1oc2c(O)c(O)cc3c(=O)oc4c(O)c(O)cc1c4c23 | 12.7% [at 23.6 µM] | –
29 | OCc1ccccc1O | -15.3% | –
30 | CCCCCCOc1ccc(N)cc1 | – | 3.99 µM (active)
31 | Cc1cccc(C)c1NC(=O)CN1CCCCCC1 | 6.95% | –
32 | C1CSCCS1 | -20.4% [at 115 µM] | –
33 | CN1C(=O)CC(c2ccccc2)C1=O (stereo not given) | -8.55% | –
34 | CC(C)OC(C)C | -13.5% [at 115 µM] | –
35 | Nc1ccc2ccccc2c1S(=O)(=O)O | – | 3.24 µM (active)
36 | CCC(=O)c1ccc2c(c1)N(CCCN(C)C)c1ccccc1S2 | – | 1.82 µM (active)
37 | CC1(O)CSC(C)(O)CS1 (stereo not given) | – | 39.9 µM (active)
38 | CCN(O)CC | -10.8% [at 115 µM] | –
39 | Oc1ccccc1F | – | 35.5 µM (active)
40 | C=CCCC=C | -18.4% [at 115 µM] | –
